In the library only some 2.3% were active in any assay of this set; here they are far more common.
MEKK2 WT-MEK5: modulators of MEK5 binding to wildtype MEKK2, primary screen, biochemical, multiplex bead flow cytometry, Alexa488-MEK5. Mitogen-activated protein kinase kinase kinase 2 (Homo sapiens), Q9Y2U5. Alexa488-MEK5 binding to MEKK2 WT; actives lie on both sides. binding response (% of control), % at 10 µM. actives 1.1% (n = 290,000). AID 1531, 2009; in the data active = binding response below about 67% or above about 130%
MEKK3 PB1 HTS: modulators of MEKK3-MEK5 PB1 binding, primary screen, biochemical, wildtype MEKK3, multiplex bead flow cytometry, Alexa488-MEK5; AID 1529, 2009; Mitogen-activated protein kinase kinase kinase 3 (Homo sapiens), Q99759; actives 1.4% (n = 290,000); binding response (% of control), % at 10 µM; bead-based flow cytometry, Alexa488-MEK5 binding to MEKK3; actives lie on both sides; 0 = blocked by unlabeled MEK5, 100 = vehicle;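 active = binding response more than 3 SD above or below the average of its plate-row segment, actives on both sides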;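 also: Alexa488 bead fluorescence after subtracting the streptavidin-only scavenger bead signal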
Target sequence (Q99759 whole entry, looked up): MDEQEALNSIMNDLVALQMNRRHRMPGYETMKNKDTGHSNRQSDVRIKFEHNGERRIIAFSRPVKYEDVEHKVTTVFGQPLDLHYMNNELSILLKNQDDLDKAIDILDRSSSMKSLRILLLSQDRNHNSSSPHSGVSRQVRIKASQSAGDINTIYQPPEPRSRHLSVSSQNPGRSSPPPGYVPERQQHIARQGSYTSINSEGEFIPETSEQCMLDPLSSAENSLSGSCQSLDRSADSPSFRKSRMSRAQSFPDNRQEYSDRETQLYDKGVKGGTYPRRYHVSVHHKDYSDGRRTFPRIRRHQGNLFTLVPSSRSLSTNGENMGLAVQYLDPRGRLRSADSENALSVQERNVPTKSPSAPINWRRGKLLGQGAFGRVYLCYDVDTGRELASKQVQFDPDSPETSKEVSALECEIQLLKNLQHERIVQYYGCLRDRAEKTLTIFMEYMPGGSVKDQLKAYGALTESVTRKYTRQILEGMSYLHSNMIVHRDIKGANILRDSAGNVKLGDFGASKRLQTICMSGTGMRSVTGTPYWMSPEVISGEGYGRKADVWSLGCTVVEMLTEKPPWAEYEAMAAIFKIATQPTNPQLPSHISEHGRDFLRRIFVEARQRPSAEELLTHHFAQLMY
UBC13 polyUb: UBC13 polyubiquitin chain formation inhibitors, primary screen, biochemical, TR-FRET, uHTS | Ubiquitin-conjugating enzyme E2 N (Homo sapiens), P61088 | actives 0.47% (n = 330,000) | AID 485273, 2010 | inhibition, % at 20 µM; in the data active = inhibition above about 45%, passing the limit was not always enough
MEKK2 mut-MEK5: MEK5 binding signal on mutant MEKK2 PB1, primary screen, biochemical, multiplex bead flow cytometry, Alexa488-MEK5 | actives 0.35% (n = 290,000) | Alexa488-MEK5 binding to MEKK2 mutant | percent response, % at 10 µM; in the data active = percent response above about 24%, passing the limit was not always enough
MEKK2wt confirm: modulators of MEK5 binding to wildtype MEKK2, confirmation, biochemical, single concentration, multiplex bead flow cytometry; binding response (% of control), % at 10 µM; shares compounds with MEKK3 PB1 HTS; actives 2.4% (n = 5,900); Alexa488-MEK5 binding to MEKK2 WT; actives lie on both sides; in the data active = binding response below about 16% or above about 210%; inactive = in between
MEKK2mut-MEK5: mutant MEKK2 PB1-MEK5 binding signal retest – biochemical, single concentration, multiplex bead flow cytometry, confirmation | shares compounds with MEKK3 PB1 HTS | Alexa488-MEK5 binding to MEKK2 mutant | percent response, % at 10 µM | actives 2% (n = 5,900) | AID 1893, 2009; in the data active = percent response mostly above about 71%, no sharp cut-off; inactive = mostly below about 38%;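 also: higher means compound restores mutant binding toward wildtype level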
MEKK3 confirm: MEKK3 wild-type PB1 binding to MEK5, inhibitors, confirmation, biochemical, bead multiplex flow cytometry, single concentration, wildtype; binding response (% of control), % at 10 µM; Alexa488-MEK5 binding to MEKK3; active compounds read low; actives 1.8% (n = 5,900); shares compounds with MEKK3 PB1 HTS;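 active = binding response below 72% of control, or above a set upper limit, though filed actives all read lower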;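 also: 100% = DMSO only wells and 0% = binding blocked by excess unlabeled MEK5; lower values mean stronger disruption of MEK5 binding to MEKK3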
Starred values were filed as active, the others as inactive; i = inactive; / = no result given; [ ] = another dose, or the depositor's remark.

SMILES	MEKK2 WT-MEK5	MEKK3 PB1 HTS	UBC13 polyUb	MEKK2 mut-MEK5	MEKK2wt confirm	MEKK2mut-MEK5	MEKK3 confirm
CC(C)(C)c1cc(C(=O)O)nn1-c1ccccc1	3.0*[inhibitor]	2.0*[inhibitor]	1	-26	97	-4	96
O=C(NNS(=O)(=O)c1ccc(Br)cc1)NC1CCCCC1	87	83	0	-8	/	/	/
CN(C)/C=C/C(=O)c1ccc(-c2ccc(Cl)cc2Cl)o1	94	112	0	-9	/	/	/
CCOC(=O)C(NC(=O)Nc1ccc(Cl)cn1)(Oc1ccccc1)C(F)(F)F (centres undefined)	104	153*	2	4	105	4	104
Cc1ccc(Oc2nc3ccccn3c(=O)c2/C=C(\C#N)C(=O)Nc2c(C)n(C)n(-c3ccccc3)c2=O)c(C)c1	97	74*[inhibitor]	-11	-1	111	16	104
COc1ccccc1-c1nnc(SCC(=O)O)n1-c1ccccc1	116	135*	4	1	101	11	105
O=C(N/N=C/c1cccc(OC(=O)N2CCOCC2)c1)c1cccs1	107	155*	-6	0	103	0	107
O=C(Cc1cccs1)NCCSc1c(-c2ccc(Cl)cc2)[nH]c2ccccc12	2.0*[inhibitor]	1.0*[inhibitor]	34	-14	118	5	107
Cc1ccc(CNC(=O)COC(=O)c2ccc(S(=O)(=O)NCc3ccco3)cc2)cc1	/	/	4	/	/	/	/
CCN1C(=O)c2cccc3c(S(=O)(=O)NCCCN4CCOCC4)ccc1c23	124	125*	0	6	105	5	106
Cc1nnc(N)s1	82	73*[inhibitor]	5	-37	101	0	101
O=c1c(C=NCCN2CCNCC2)c(-c2ccccc2)[nH]n1-c1ccc([N+](=O)[O-])cc1	179*	118	21	31	142	45	107
CCN(CC(=O)Nc1ccc(NC(C)=O)cc1)C(=O)C(c1ccccc1)c1ccccc1	105	131*	-3	0	88	3	96
CC(C)C1Cc2c(C#N)c(N)sc(=S)c2CO1 (centres undefined)	48*[inhibitor]	85	-7	-5	74	-12	96
Cc1cc(C(=O)Nc2ccc(C#N)cc2)on1	8.0*[inhibitor]	4.0*[inhibitor]	4	-49	95	-2	99
O=C(CCN1C(=O)/C(=C\c2cccs2)SC1=S)Nc1ccc(C(=O)O)cc1	97	101	-21	3	/	/	/
O=S(=O)(NCC1CCC(NS(=O)(=O)c2c(F)cccc2F)CC1)c1ccc2c(c1)OCCO2 (centres undefined)	/	/	-18	/	/	/	/
CCC(C)(C)NC(=O)C1CC(=O)N(CCc2ccc(F)cc2)C1 (centres undefined)	105	99	3	13	/	/	/
Cc1nnc(SCC(=O)NNC(=O)C(C)C)[nH]c1=O	106	134*	7	4	107	-2	104
CCOc1ccc(S(=O)(=O)N2CCN(Cc3ccc4c(c3)OCO4)CC2)cc1C	95	98	-2	-7	/	/	/
Cc1ccc(CN2CCSc3ccc(C(=O)NCCCN4CCOCC4)cc32)cc1	125	107	35	9	/	/	/
Cc1ccc(S(=O)(=O)N2c3ccccc3-c3c(ssc3=S)C2(C)C)cc1	95	97	-13	-1	/	/	/
CC(C)c1ccc(OCCCN2CCCC2)cc1	102	103	1	26*	95	-9	90
N#CNC(N)=Nc1cccc(Cl)c1	126	122*	8	8	101	-2	100
COc1cc(CN(CCN(C)C)Cc2ccccc2)ccc1OCc1ccccc1	138*	106	20	10	126	14	106
